# PubChem BioAssay (NCI)
# About 83,000 compounds went through this panel and 20% of them were active in at least one assay; those are over-represented in the sample as a whole.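 Percent growth is the endpoint: 0 to 100 indicates growth inhibition (40 means 60% inhibition), 0 means no net growth, and negative values indicate cell death.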 Unmarked numbers belong to inactive results. The source made the active and inactive calls. How the source made its calls: active means growth percent below 10; inactive means the rest.
# Key:
# Test in all cases: NCI-60 one-dose screen, 48 h (100 = growth as untreated, 0 = no growth, -100 = all killed)
# Details in all cases: 10 µM unless noted
# SR leukemia = tested on: SR leukemia
# RPMI-8226 leukemia = tested on: RPMI-8226 leukemia
# OVCAR-8 ovarian = tested on: OVCAR-8 ovarian
# OVCAR-5 ovarian = tested on: OVCAR-5 ovarian
# OVCAR-4 ovarian = tested on: OVCAR-4 ovarian
# SK-OV-3 ovarian = tested on: SK-OV-3 ovarian
# IGROV1 ovarian = tested on: IGROV1 ovarian
# HS 578T breast = tested on: HS 578T breast
# NCI/ADR-RES ovarian = tested on: NCI/ADR-RES ovarian
# T-47D breast = tested on: T-47D breast
# BT-549 breast = tested on: BT-549 breast
# MDA-MB-435 melanoma = tested on: MDA-MB-435 melanoma
# SW-620 colon = tested on: SW-620 colon
# MCF7 breast = tested on: MCF7 breast
# HCT-116 colon = tested on: HCT-116 colon
# HCC-2998 colon = tested on: HCC-2998 colon
# KM12 colon = tested on: KM12 colon
# OVCAR-3 ovarian = tested on: OVCAR-3 ovarian
SMILES,growth (SR leukemia),growth (RPMI-8226 leukemia),growth (OVCAR-8 ovarian),growth (OVCAR-5 ovarian),growth (OVCAR-4 ovarian),growth (SK-OV-3 ovarian),growth (IGROV1 ovarian),growth (HS 578T breast),growth (NCI/ADR-RES ovarian),growth (T-47D breast),growth (BT-549 breast),growth (MDA-MB-435 melanoma),growth (SW-620 colon),growth (MCF7 breast),growth (HCT-116 colon),growth (HCC-2998 colon),growth (KM12 colon),growth (OVCAR-3 ovarian)
COc1ccc(C2=NNC(c3ccc(Oc4nc5c(c(=O)n(C)c(=O)n5C)n4C)c(OC)c3)C2)cc1 (centres undefined),62.7%,80.4%,94.4%,102%,98.1%,117%,105%,89.4%,87.2%,86.3%,88.6%,93%,109%,87.6%,98.2%,102%,97.6%,
Clc1ccc(-c2cnc3c(-c4ccnc(N5CCNCC5)c4)cnn3c2)cc1,-0.57% (active),-39% (active),1.08% (active),-21.2% (active),-60.9% (active),85.2%,,-32% (active),-0.0998% (active),,78.1%,-51.1% (active),-50.4% (active),-63.4% (active),-68.3% (active),-43% (active),-3.73% (active),-14.6% (active)
COc1ccc(CNc2c3ccccc3nc3ccc(OC)cc23)cc1,-15.5% (active),-47.7% (active),25.4%,30.7%,18.4%,47.2%,11.2%,25.9%,16.2%,34.2%,43%,19%,15.8%,-29.8% (active),12.7%,-57.6% (active),27.6%,
CCCCCCCCCCCCCCCC1=NCCN1,-44.9% (active),40.8%,84.5%,69%,78%,99.2%,42.3%,84.4%,75.4%,-15.4% (active),98%,0.615% (active),7.4% (active),32%,34.6%,73.8%,64.1%,
COc1ccc(C(=O)OC2C(OC3C(O)COC(O[C@H]4C[C@H]5[C@@H]6CC=C7C[C@@H](O)CC[C@]7(C)[C@H]6CC[C@]5(C)[C@H]4[C@H](C)C(=O)CCC(C)C)C3OC(=O)C(C)C)OCC(O)C2O)cc1 (some centres undefined),5.59% (active),-27.4% (active),36.3%,42%,60.9%,,37.2%,-2.09% (active),75%,-1.53% (active),14.6%,-1.62% (active),-19.5% (active),3.21% (active),10.3%,59%,36.3%,60.5%
CC(C)CC(=O)C(CCc1ccccn1)C(C)C (centres undefined),108%,95.8%,105%,105%,111%,120%,114%,97.8%,102%,96.3%,108%,104%,104%,104%,105%,106%,113%,
CC[C@]1(O)C[C@H]2CN(CCc3c([nH]c4ccccc34)C(C(=O)OC)(c3cc4c(cc3OC)N(C)[C@H]3[C@@](O)(C(=O)OC)[C@H](OC(C)=O)[C@]5(CC)[C@@H]6C[C@@H]6CN6CC[C@]43[C@@H]65)C2)C1 (some centres undefined),-20.5% (active),42.1%,19.4%,6.6% (active),29.1%,-11.9% (active),9.14% (active),43.9%,-3.99% (active),65.6%,-47.2% (active),-12.8% (active),31.6%,4.81% (active),-22.4% (active),2.47% (active),12%,
O=C(N/N=C\c1cc(Br)ccc1O)c1ccncc1,14.2%,36.9%,27.5%,54.8%,36.8%,38.3%,25.2%,76.5%,12.4%,-3.65% (active),45.2%,64.1%,37.7%,2.38% (active),21%,,25.8%,
NC(N)=NC1CCCCC1,92.6%,85.6%,98.5%,109%,105%,,107%,107%,98%,103%,105%,104%,100%,96.4%,98.6%,104%,-69% (active),-50.3% (active)
COc1ccc(/C=C/c2nc3ccccc3c(=O)n2-c2ccc(C#Cc3ccc(C(C)(C)C)cc3)cc2C)c(OC)c1,42%,52%,110%,120%,97.9%,103%,109%,,105%,85.5%,99.4%,91.8%,86.7%,105%,69%,97.2%,88.1%,87.5%
COc1cc(C2CC(c3ccc(Cl)cc3)=NN2C(C)=O)ccc1Oc1nc2c(c(=O)n(C)c(=O)n2C)n1C (centres undefined),78.5%,72.1%,92.2%,108%,67.9%,,82.3%,80.5%,61.6%,76.8%,83.2%,64.1%,98.1%,70.2%,85.5%,87.3%,78.2%,102%
Nc1c(C(=O)Nc2ccccc2)sc2nc3c(cc12)C(=O)CCC3,21.9%,30.2%,39.9%,59.9%,,19.7%,36.4%,37.5%,-6.39% (active),47.1%,65.7%,-5.95% (active),27.2%,19.6%,23.6%,21.9%,19.9%,-19.4% (active)
C[N+](C)(C)CC(=O)N/N=C\c1ccco1,81.2%,103%,102%,97%,,103%,104%,99.4%,111%,97.7%,104%,107%,98.9%,88.6%,101%,110%,96.8%,114%
CCN(CC)c1ccc(/C=N/NC(=O)C[N+](C)(C)C)cc1,16.6%,92%,111%,99.1%,,102%,115%,110%,103%,101%,103%,110%,101%,96.9%,102%,104%,102%,110%
CCCCCc1c(C)[nH]c(/C=C2\N=C(c3ccc[nH]3)C=C2Oc2ccc(OC)cc2)c1C,-9.14% [100 µM] (active),-37.7% [100 µM] (active),,-65.3% [100 µM] (active),-99.7% [100 µM] (active),-63.2% [100 µM] (active),-70.6% [100 µM] (active),0.631% [100 µM] (active),-78% [100 µM] (active),-48.5% [100 µM] (active),-91.5% [100 µM] (active),-82.2% [100 µM] (active),-56.5% [100 µM] (active),-100% [100 µM] (active),-99.4% [100 µM] (active),-58.2% [100 µM] (active),-90.9% [100 µM] (active),-95% [100 µM] (active)
C=CC(=O)N1CN(C(=O)C=C)CN(C(=O)C=C)C1,25.3%,84.6%,62.4%,109%,,99%,56.8%,71.8%,70.8%,33.6%,76.3%,81.2%,15.3%,39.6%,13.7%,,85.8%,4.76% (active)
